The full data set covers some 7,900 targets. This sample favours those with a hit. About 0.6% of all pairs of compound and target were hits.
Tests used:
Experiment in all cases: log2 fold change, soluble protein after heating vs DMSO (PISA); higher = thermal stabilisation; K562 cells, 10 uM, 30 min; active = over 0.2 and 3.5 SD of the protein, either way, in both replicates (recomputed)
[1] = compound: NC(=O)Nc1cc(-c2cccc(F)c2)sc1C(=O)N[C@H]1CCCNC1
In short: (§1)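 For each measurement, 10 μM compound was applied for 30 min to K562 cells at 2×10^6 cells/mL. Aliquots were heated for 3 min across 48°C-58°C, pooled, and extracted in PBS with 0.5% NP-40 at 4°C; the supernatant after 21,000xg for 90 min was soluble protein. This was quantified by TMTpro 16plex LC-MS/MS with channel sums equalised, and thermal stability was reported relative to control samples from duplicates, on a log2 fold-change scale.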

[2] = compound: NC(=O)c1cnc(N[C@@H]2CCCC[C@@H]2N)nc1Nc1cccc(-n2nccn2)c1
In short: as §1

[3] = compound: NC1(c2ccc(-c3nc4ccn5c(=O)[nH]nc5c4cc3-c3ccccc3)cc2)CCC1
In short: as §1

[4] = compound: NCC(=O)Nc1ccc(-n2nc(C(F)(F)F)cc2-c2ccc3c(ccc4ccccc43)c2)cc1
In short: as §1

entinostat = compound: Nc1ccccc1NC(=O)c1ccc(CNC(=O)OCc2cccnc2)cc1 [entinostat]
In short: as §1

vorinostat = compound: O=C(CCCCCCC(=O)Nc1ccccc1)NO [vorinostat]
In short: as §1

citarinostat = compound: O=C(CCCCCCNC(=O)c1cnc(N(c2ccccc2)c2ccccc2Cl)nc1)NO [citarinostat]
In short: as §1

silmitasertib = compound: O=C(O)c1ccc2c(c1)nc(Nc1cccc(Cl)c1)c1ccncc12 [silmitasertib]
In short: as §1

[5] = compound: O=C1NC(=O)C(c2cnc3ccccn23)=C1c1cn2c3c(cc(F)cc13)CN(C(=O)N1CCCCC1)CC2
In short: as §1

[6] = compound: c1cc(OCCN2CCCCC2)cc(-c2n[nH]c3ccc(-c4nnc[nH]4)cc23)c1
In short: as §1

entospletinib = compound: c1cn2cc(-c3ccc4cn[nH]c4c3)nc(Nc3ccc(N4CCOCC4)cc3)c2n1 [entospletinib]
In short: as §1

Measured: log2 fold change

EOGT (UniProt Q5NDL2)
inactive: [1] -0.008 | [2] -0.063 | [3] -0.045 | [4] -0.011 | entinostat 0.031 | vorinostat -0.092 | citarinostat -0.016 | silmitasertib 0.038 | [5] 0.009 | [6] -0.063 | entospletinib 0.005

ELAC1 (UniProt Q9H777)
inactive: [1] 0.014 | [2] 0.053 | [4] -0.082 | entinostat -0.202 | vorinostat 0.285 | citarinostat 0.05 | [5] 0.075 | [6] -0.05 | entospletinib 0.069

EGR1 (UniProt P18146)
inactive: [1] -0.029 | [2] -0.346 | [3] 0.345 | [4] 0.066 | entinostat 0.091 | vorinostat -0.033 | silmitasertib 0.085 | [5] -0.109

FAM207A (UniProt Q9NSI2)
inactive: [1] -0.005 | [2] 0.076 | [3] -0.165 | [4] -0.042 | entinostat 0.052 | vorinostat 0.015 | citarinostat 0.106 | silmitasertib 0.356 | [5] 0.099 | [6] -0.117 | entospletinib 0.013

ERLIN2 (UniProt O94905)
inactive: [1] 0.04 | [2] -0.047 | [3] -0.01 | [4] -0.062 | entinostat 0.032 | vorinostat 0.048 | citarinostat 0.011 | silmitasertib 0.002 | [5] 0.069 | [6] -0.044 | entospletinib -0.062

EDEM2 (UniProt Q9BV94)
inactive: [1] 0.004 | [2] -0.108 | [3] -0.054 | [4] -0.039 | entinostat -0.003 | vorinostat 0.001 | silmitasertib 0.027 | [5] -0.029

EIF4A1 (UniProt P60842)
inactive: [1] 0.148 | [2] -0.08 | [3] -0.029 | [4] -0.044 | entinostat 0.079 | vorinostat 0.068 | citarinostat 0.088 | silmitasertib -0.01 | [5] -0.01 | [6] -0.05 | entospletinib -0.083

DCP2 (UniProt Q8IU60)
inactive: [1] -0.076 | [2] 0.009 | [4] -0.079 | entinostat 0.048 | [5] 0.048

DNAAF2 (UniProt Q9NVR5)
inactive: [1] 0.039 | [2] 0.025 | [3] -0.042 | [4] -0.044 | entinostat -0.06 | vorinostat 0 | citarinostat -0.034 | silmitasertib 0.016 | [5] -0.003 | [6] -0.03 | entospletinib 0.051

DSN1 (UniProt Q9H410)
inactive: [1] -0.026 | [2] -0.057 | [3] -0.166 | [4] -0.037 | entinostat 0.076 | citarinostat 0.021 | silmitasertib 0.025 | [5] -0.032 | [6] -0.081 | entospletinib -0.044

EPHX2 (UniProt E5RI53)
inactive: [5] -0.058

DCAF4 (UniProt Q8WV16)
inactive: [1] -0.046 | [3] -0.127 | entinostat 0.005 | vorinostat 0.238 | citarinostat -0.1 | silmitasertib 0.066 | [5] -0.096 | [6] -0.094 | entospletinib -0.146

FAM160A2 isoform 2 (UniProt Q8N612)
Chain of UniProt Q8N612 (Q8N612 whole entry, looked up): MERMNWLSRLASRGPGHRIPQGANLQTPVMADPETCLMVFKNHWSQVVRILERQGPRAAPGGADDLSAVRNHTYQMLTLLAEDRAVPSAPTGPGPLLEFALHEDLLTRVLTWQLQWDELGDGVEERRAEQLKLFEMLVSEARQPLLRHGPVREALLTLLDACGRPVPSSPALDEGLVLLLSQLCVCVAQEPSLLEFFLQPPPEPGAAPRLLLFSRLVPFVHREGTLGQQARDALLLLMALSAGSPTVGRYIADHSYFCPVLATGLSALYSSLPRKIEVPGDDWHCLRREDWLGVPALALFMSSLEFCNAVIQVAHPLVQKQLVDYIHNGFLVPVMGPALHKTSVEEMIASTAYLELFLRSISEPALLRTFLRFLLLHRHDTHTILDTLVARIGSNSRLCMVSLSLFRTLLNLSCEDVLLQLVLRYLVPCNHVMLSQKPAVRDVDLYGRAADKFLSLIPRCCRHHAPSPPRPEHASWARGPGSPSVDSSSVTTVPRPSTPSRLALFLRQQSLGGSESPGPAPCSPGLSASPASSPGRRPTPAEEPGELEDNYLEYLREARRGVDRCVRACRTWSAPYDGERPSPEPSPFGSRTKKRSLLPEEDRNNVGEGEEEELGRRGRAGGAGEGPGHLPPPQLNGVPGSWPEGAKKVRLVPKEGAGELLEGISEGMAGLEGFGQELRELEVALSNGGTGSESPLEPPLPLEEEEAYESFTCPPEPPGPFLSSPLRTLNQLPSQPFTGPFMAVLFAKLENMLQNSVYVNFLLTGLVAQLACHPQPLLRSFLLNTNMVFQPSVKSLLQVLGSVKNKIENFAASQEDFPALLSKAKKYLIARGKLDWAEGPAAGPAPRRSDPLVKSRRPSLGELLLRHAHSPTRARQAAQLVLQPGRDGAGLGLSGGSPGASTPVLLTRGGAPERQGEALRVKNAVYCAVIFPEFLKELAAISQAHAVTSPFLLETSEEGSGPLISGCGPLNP
inactive: [3] 0.158 | [4] -0.26 | vorinostat -0.009 | citarinostat -0.154 | silmitasertib 0.057 | [5] 0.026 | [6] 0.068 | entospletinib 0.039

EIF4G1 (UniProt Q04637)
inactive: [2] -0.14 | [4] -0.075 | vorinostat 0.085

ELMO1 (UniProt Q92556)
inactive: [1] -0.07 | [3] -0.146 | [4] -0.316 | entinostat 0.093 | silmitasertib 0.04 | [5] -0.104

FAM117B (UniProt Q6P1L5)
Chain of UniProt Q6P1L5 (Q6P1L5 whole entry, looked up): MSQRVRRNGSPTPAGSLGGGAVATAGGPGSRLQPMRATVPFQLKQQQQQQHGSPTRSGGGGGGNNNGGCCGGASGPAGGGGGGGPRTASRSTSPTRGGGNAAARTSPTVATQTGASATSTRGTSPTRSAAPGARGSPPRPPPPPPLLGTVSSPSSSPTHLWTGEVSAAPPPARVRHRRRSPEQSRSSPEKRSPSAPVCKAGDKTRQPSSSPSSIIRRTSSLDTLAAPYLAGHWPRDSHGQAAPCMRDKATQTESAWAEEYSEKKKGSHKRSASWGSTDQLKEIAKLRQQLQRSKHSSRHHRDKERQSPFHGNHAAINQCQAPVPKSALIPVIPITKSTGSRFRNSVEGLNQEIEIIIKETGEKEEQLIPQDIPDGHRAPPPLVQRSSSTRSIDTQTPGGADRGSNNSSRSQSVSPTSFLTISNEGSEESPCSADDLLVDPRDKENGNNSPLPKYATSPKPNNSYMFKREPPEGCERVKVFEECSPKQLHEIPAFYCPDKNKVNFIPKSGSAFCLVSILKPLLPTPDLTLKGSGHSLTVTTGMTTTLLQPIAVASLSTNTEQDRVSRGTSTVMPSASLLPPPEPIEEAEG
inactive: [2] -0.159 | [4] 0.229 | vorinostat 0.059 | citarinostat -0.047 | [5] -0.144 | [6] 0.105 | entospletinib 0.009

DNAJB1 (UniProt M0R128)
inactive: [4] -0.151

DOLPP1 (UniProt Q86YN1)
inactive: [2] -0.102 | [3] -0.053 | [4] -0.003 | citarinostat 0.075 | silmitasertib 0.008 | [6] -0.007 | entospletinib 0.055

ENTPD7 (UniProt Q9NQZ7)
inactive: [1] 0.024 | [3] -0.052 | entinostat 0.236 | citarinostat 0.131 | silmitasertib -0.357 | [5] -0.098 | [6] -0.138 | entospletinib 0.096

DNAJC24 (UniProt Q6P3W2)
inactive: [1] 0.023 | [3] 0.011 | [4] -0.129 | entinostat 0.055 | citarinostat 0.102 | silmitasertib 0.052 | [5] -0.059 | [6] -0.169 | entospletinib 0.186

CWF19L2 (UniProt Q2TBE0)
Chain of UniProt Q2TBE0 (Q2TBE0 whole entry, looked up): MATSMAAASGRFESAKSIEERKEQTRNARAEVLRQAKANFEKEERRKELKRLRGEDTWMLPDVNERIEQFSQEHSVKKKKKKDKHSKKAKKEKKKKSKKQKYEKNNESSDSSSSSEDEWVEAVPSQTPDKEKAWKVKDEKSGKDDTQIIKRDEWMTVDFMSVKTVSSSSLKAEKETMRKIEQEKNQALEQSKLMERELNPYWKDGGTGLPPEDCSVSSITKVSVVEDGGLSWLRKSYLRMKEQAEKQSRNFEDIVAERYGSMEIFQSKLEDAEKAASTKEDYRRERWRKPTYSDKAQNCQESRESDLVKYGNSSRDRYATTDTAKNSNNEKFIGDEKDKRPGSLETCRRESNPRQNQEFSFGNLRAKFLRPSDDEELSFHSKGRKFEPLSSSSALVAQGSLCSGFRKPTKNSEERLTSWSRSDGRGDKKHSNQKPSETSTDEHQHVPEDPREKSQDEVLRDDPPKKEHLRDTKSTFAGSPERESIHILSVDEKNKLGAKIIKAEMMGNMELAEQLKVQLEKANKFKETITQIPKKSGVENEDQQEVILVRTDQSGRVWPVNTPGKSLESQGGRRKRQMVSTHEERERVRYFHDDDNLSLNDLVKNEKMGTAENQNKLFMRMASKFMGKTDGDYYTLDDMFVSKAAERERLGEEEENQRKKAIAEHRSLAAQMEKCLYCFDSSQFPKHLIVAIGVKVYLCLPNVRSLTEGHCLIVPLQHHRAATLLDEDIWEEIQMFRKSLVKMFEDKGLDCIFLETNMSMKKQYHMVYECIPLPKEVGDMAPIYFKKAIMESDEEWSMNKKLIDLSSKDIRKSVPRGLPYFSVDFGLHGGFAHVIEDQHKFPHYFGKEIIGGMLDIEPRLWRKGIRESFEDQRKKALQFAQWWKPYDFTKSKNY
inactive: [1] 0.129 | [2] 0.013 | entinostat -0.134 | vorinostat -0.184 | citarinostat 0.13 | [6] -0.001 | entospletinib -0.162

ELF1 (UniProt P32519)
inactive: [1] -0.124 | [2] -0.044 | entinostat -0.11 | citarinostat -0.089 | [5] -0.075 | [6] -0.18 | entospletinib -0.082

DLK1 (UniProt P80370)
inactive: [4] -0.061 | citarinostat -0.018 | [5] -0.109 | [6] -0.203 | entospletinib 0.076

ELOVL7 (UniProt A1L3X0)
inactive: [2] -0.001 | [5] -0.09

DOP1A (UniProt Q5JWR5)
inactive: [3] 0.106 | [4] -0.051 | silmitasertib -0.056 | [5] 0

DNAH5 (UniProt Q8TE73)
inactive: [1] -0.029 | [3] -0.077 | [4] 0.016 | entinostat -0.037 | vorinostat -0.103 | citarinostat 0.047 | silmitasertib 0.001 | [5] 0.014 | [6] 0.029 | entospletinib -0.039

DNAL1 (UniProt Q4LDG9)
Chain of UniProt Q4LDG9 (Q4LDG9 whole entry, looked up): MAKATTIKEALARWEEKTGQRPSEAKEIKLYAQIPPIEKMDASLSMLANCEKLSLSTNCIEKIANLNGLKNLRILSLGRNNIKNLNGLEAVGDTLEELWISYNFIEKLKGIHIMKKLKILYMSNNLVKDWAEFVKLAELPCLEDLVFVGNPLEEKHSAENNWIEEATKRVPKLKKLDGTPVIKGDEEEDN
inactive: [2] 0.035 | [4] 0.05 | [5] -0.26

EPHB4 (UniProt P54760)
inactive: [1] -0.207 | [3] -0.102 | entinostat 0.122 | silmitasertib 0.18

CTSS (UniProt P25774)
inactive: [1] -0.054 | [4] 0.053 | entinostat -0.013 | vorinostat 0.15 | citarinostat 0.19 | [6] -0.089 | entospletinib 0.07

EHBP1 (UniProt Q8NDI1)
inactive: [2] -0.092 | [3] 0.017 | vorinostat -0.034 | citarinostat -0.009 | silmitasertib 0.087 | [6] -0.14 | entospletinib -0.082

EEF2K (UniProt O00418)
Chain of UniProt O00418 (O00418 whole entry, looked up): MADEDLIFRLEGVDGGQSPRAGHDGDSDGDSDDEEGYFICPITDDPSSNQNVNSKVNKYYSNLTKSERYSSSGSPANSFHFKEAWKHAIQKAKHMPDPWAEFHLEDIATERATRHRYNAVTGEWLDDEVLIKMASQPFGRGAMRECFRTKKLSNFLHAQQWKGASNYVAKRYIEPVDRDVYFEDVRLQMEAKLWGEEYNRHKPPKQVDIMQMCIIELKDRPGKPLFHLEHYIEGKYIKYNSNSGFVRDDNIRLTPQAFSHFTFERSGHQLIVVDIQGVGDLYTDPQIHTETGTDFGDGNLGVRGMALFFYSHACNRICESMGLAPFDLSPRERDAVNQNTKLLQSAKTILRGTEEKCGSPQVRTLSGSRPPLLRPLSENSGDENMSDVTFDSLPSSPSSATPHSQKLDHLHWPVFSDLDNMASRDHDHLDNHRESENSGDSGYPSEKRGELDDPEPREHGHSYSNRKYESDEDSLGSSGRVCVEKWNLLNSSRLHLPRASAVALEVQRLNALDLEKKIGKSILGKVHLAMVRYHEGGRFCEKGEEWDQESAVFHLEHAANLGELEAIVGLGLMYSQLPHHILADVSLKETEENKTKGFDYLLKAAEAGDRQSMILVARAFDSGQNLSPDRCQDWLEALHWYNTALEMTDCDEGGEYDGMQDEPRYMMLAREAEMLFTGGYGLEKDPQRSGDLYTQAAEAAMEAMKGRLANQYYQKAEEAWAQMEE
inactive: [3] -0.119 | [4] -0.114 | vorinostat 0.19 | citarinostat -0.05 | silmitasertib 0.216 | [5] 0.178 | [6] 0.012 | entospletinib 0.09

FAM135A (UniProt Q9P2D6)
Chain of UniProt Q9P2D6 (Q9P2D6 whole entry, looked up): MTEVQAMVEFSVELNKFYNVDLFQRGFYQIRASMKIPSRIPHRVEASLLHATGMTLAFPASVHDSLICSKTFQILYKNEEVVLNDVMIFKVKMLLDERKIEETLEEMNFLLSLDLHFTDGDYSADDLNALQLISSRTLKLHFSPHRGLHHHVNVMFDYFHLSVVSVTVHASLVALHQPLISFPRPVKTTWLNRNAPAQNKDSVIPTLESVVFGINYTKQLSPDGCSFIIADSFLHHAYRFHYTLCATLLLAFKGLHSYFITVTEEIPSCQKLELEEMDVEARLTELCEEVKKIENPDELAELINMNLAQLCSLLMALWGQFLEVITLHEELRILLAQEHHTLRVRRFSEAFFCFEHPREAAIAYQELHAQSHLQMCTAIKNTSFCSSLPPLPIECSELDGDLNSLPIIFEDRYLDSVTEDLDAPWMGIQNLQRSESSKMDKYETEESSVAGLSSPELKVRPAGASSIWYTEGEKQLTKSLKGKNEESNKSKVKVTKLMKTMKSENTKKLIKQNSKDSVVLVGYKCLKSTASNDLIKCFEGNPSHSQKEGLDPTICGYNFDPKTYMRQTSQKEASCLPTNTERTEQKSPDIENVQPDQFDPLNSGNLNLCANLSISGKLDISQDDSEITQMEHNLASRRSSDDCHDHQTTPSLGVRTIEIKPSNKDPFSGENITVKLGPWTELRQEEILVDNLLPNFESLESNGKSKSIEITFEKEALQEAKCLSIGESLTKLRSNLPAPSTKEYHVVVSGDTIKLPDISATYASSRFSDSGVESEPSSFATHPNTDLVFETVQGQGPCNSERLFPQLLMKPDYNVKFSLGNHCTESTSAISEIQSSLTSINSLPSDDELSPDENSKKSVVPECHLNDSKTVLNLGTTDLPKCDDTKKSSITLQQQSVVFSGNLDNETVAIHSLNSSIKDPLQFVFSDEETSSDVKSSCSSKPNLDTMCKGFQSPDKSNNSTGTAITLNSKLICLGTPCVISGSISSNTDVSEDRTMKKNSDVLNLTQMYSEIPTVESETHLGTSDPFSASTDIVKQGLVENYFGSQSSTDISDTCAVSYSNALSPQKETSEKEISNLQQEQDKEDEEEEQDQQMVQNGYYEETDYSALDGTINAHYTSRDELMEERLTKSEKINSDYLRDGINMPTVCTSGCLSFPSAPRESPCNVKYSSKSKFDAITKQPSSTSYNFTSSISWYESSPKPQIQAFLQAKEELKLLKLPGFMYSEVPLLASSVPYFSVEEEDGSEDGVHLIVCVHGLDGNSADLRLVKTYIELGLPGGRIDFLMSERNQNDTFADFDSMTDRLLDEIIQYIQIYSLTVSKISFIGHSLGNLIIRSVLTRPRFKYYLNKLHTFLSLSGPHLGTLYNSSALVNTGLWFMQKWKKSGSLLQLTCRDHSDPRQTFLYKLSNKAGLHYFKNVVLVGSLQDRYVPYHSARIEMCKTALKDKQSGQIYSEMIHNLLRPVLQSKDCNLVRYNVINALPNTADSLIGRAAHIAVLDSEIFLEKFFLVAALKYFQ
inactive: [1] 0.069 | [4] -0.024 | entinostat -0.03 | [5] -0.088

EID1 (UniProt Q9Y6B2)
Chain of UniProt Q9Y6B2 (Q9Y6B2 whole entry, looked up): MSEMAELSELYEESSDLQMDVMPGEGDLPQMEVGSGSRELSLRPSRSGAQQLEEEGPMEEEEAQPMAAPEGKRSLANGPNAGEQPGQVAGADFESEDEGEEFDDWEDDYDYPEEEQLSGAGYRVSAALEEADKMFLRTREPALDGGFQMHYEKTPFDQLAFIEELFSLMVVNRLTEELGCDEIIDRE
inactive: [1] -0.078 | [3] -0.055 | entinostat 0.086 | vorinostat -0.457 | silmitasertib -0.156 | [5] -0.652

DDX46, A0A0C4DG89
inactive: [3] -0.177 | silmitasertib -0.288 | [5] -0.148

DERPC (UniProt P0CG12)
inactive: [3] 0.008 | [4] -0.16 | vorinostat -0.042 | citarinostat -0.049 | silmitasertib -0.024 | [6] -0.045 | entospletinib 0.125

EEF1D isoform 3 (UniProt P29692)
inactive: [3] 0.2 | silmitasertib -0.401

DHPS (UniProt M0R1T2)
inactive: [1] 0.063 | entinostat 0.072

DNAH10 (UniProt Q8IVF4)
inactive: [1] 0.057 | [3] -0.045 | [4] 0.026 | entinostat -0.041 | vorinostat 0.083 | citarinostat 0.242 | silmitasertib -0.101 | [5] -0.102 | [6] 0.172 | entospletinib -0.132

FADS1 (UniProt F5GYH4)
inactive: [4] -0.191

ENTR1 (UniProt Q96C92)
inactive: [4] -0.284

EDRF1 (UniProt Q3B7T1)
inactive: [1] -0.062 | [3] -0.044 | entinostat -0.055 | vorinostat 0.083 | citarinostat -0.044 | silmitasertib -0.031 | [5] -0.057 | [6] -0.103 | entospletinib -0.036

CTNNBL1 (UniProt Q8WYA6)
inactive: [4] 0.175 | citarinostat 0.057 | [6] -0.068 | entospletinib 0.069

EIF2AK3 (UniProt Q9NZJ5)
inactive: [2] 0.056 | [3] -0.211 | vorinostat -0.02 | citarinostat -0.039 | silmitasertib -0.085 | [5] 0.127 | [6] 0.097 | entospletinib -0.03

DDB1 isoform 2 (UniProt Q16531)
inactive: [1] -0.295 | entinostat -0.237 | vorinostat -0.032 | citarinostat -0.203 | [5] -0.09 | [6] -0.12 | entospletinib 0.162

DENND1A isoform 6 (UniProt Q8TEH3)
inactive: [4] -0.119

F2RL3 (UniProt Q96RI0)
inactive: [2] 0.003 | [4] -0.085

CYP24A1 (UniProt Q07973)
inactive: [2] 0.045 | [3] 0.43 | [4] 0.21 | vorinostat 0.067 | citarinostat -0.002 | silmitasertib 0.099 | [6] 0.109 | entospletinib 0.019

DCAF12 (UniProt Q5T6F0)
inactive: [1] -0.025 | [3] -0.201 | entinostat -0.003 | vorinostat -0.021 | citarinostat -0.033 | silmitasertib 0.051 | [6] 0.055 | entospletinib 0.025

ERF (UniProt P50548)
inactive: [1] -0.53 | entinostat -0.019 | vorinostat 0.023 | [5] -0.273

DNM2 isoform 4 (UniProt P50570)
inactive: [1] -0.033 | [3] -0.318 | entinostat 0.342 | vorinostat -0.068 | citarinostat -0.113 | silmitasertib 0.116 | [5] 0.19 | [6] 0.06 | entospletinib -0.257

— the supplement of paper PMC10849652
